Screens as filed in PubChem BioAssay.
Only some compounds are listed: those with a hit (about 12% of all), similar ones and a draw of the others.
NS1 inh: influenza NS1 inhibition; Potency, µM (series often up to 46.1 µM), for inactives: top-dose activity, positive = more growth; hit rate 0.4% among 270,000; also: potency is read from the fitted curve at half-maximal effect; actives are rising curves; nearly all actives have a fitted effect of over 50% in size
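OD600 was taken as the measure of yeast growth restored by compound in an NS1-expressing S. cerevisiae strain. Cells had been washed out of glucose medium and diluted 1:100 into galactose -URA medium, pH 6.0.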
Cycloheximide cs: counter-screen for Shiga toxin inhibitors: cycloheximide protein synthesis inhibition | cell reporter, cycloheximide protein synthesis inhibition counterscreen | max response, % | hit rate 12% among 300,000; in the data active = max response mostly above about 13%, no sharp cut-off; inactive = mostly below about 14%; also: read at 38.3 µM for the half of the compounds with a filed dose; 0% is about no effect
SARS PLP yeast: blocks SARS-CoV papain-like protease in a yeast assay; S. cerevisiae expressing SARS-CoV PLpro, growth rescue; hit rate 0.19% among 330,000; Potency, µM (titrated, usually from 32.9 µM), for inactives: top-dose activity, positive = growth rescue, usual class: activators; AID 485353; also: potency is read from the fitted curve at half-maximal effect; 0% is about no effect; nearly all actives have a fitted effect of over 55% in size
Shiga toxin inh: Shiga toxin inhibition | Vero cells, Shiga toxin protein synthesis inhibition reporter | inhibition, % at 38.7 µM | hit rate 9.2% among 290,000 | AID 2315; in the data active = inhibition mostly above about 28%, no sharp cut-off; inactive = mostly below about 43%; also: 0% is about no effect
* marks the source's active call; other numbers are inactive results; ? = inconclusive; . = no result given; + = active, no number. Unless noted, calls follow the shape of the full dose curve.

SMILES	NS1 inh	Cycloheximide cs	SARS PLP yeast	Shiga toxin inh
CC(=O)Oc1cccc(NC(=O)c2ccc3c(c2)C(=O)N(CC(C)C)C3=O)c1	-1.1%	28.1*	1.4%	127.7*
COc1ccc(CNC(=O)COC(=O)[C@@H]2CCCN2C(=O)c2cccs2)cc1	.	.	-14.8%	.
C/C(=N\NC(=O)c1cccc(Br)c1)c1ccccn1	-74.3%	26.6*	?	87.4*
CCn1c(Cn2nnc(-c3ccccc3)n2)nnc1SCC(=O)Nc1ccc(N(C)C)cc1	5.5%	-7.3	2.1%	-26.3
CCCC(C(=O)NNC(=O)c1cc(C)oc1C)c1ccccc1 (stereo not drawn)	.	.	-4.7%	.
CCOC(=O)c1sc(NC(=O)Nc2ccccc2F)nc1C	-7.6%	86.4*	0.0%	75.4*
C=CCN=C(NC#N)SCC(=O)c1cccc(OC)c1	-11.6%	60.8*	3.9%	63.0*
Cc1ccn2cc(-c3cccc(NS(C)(=O)=O)c3)nc2c1	1.7%	59.6*	1.5%	59.0*
O=C(Nc1cccc(S(=O)(=O)c2cccc(NC(=O)c3ccco3)c2)c1)c1ccco1	2.5%	19.7*	1.2%	28.1*
O=C(NCc1ccco1)c1cnc2ccccn2c1=O	-36.7%	1.5	-0.4%	-5.7
O=C(COC(=O)c1ccccc1Br)NCc1ccccc1	5.1%	24.3*	-6.9%	37.5
COc1ccc(CCNC(=O)COC(=O)c2cc(OC)c(OC)cc2OC)cc1OC	.	7.2	0.5%	-21.8
O=C(CNC(=O)c1ccccc1Cl)OCC(=O)N1CCc2ccccc21	.	41.5*	-0.4%	127.0*
COc1ccc(C(=O)NCC(=O)N2CCN(C(=O)c3ccco3)CC2)cc1	3.7%	-2.8	?	-2.5
CCCCC(=O)Nc1cc(-c2nc3ncccc3o2)ccc1C	3.8%	-5.9	0.1%	-2.5
CC(=O)Nc1ccc(S(=O)(=O)Oc2cccc(/C=N/N=C3/NC(=O)C(CC(=O)O)S3)c2)cc1 (stereo not drawn)	3.1%	-7.1	1.0%	-15.9
O=C(Nc1ccc(C(=O)N2CCOCC2)cc1)Nc1cccc(Cl)c1	-6.2%	44.4*	-32.2%	65.0*
CN(C)c1ccc(C(=O)c2ccc(O)cc2O)cc1	24.5%	29.2*	-34.3%	53.9*
CCc1nnc(NC(=O)C2(C)COC(c3ccccc3)OC2)s1 (stereo not drawn)	.	-0.6	1.0%	12.4
CCOc1ccccc1NC(=S)NC(=O)C1CC1	-17.9%	12.8	17.6%	18.1
COC(=O)Cn1c(=NC(=O)c2nc3ccccc3s2)sc2cc(S(C)(=O)=O)ccc21	7.5%	16.6*	14.4%	14.7
O=C(c1ccc(-c2cc(O)c3ncccc3c2)cc1)N1CCNCC1	.	.	-1.6%	.
CC(=O)Nc1ccc2nc(-c3ccccc3)cn2c1	2.3%	40.4*	0.1%	107.1*
COc1cc(/C=N/Nc2ccc(Cl)c(C(=O)O)c2)ccc1OC(=O)c1ccco1	.	37.1*	1.7%	68.3*
CC(C)c1ccc(NC(=O)C2CCCCN2S(=O)(=O)c2ccccc2)cc1 (stereo not drawn)	.	.	5.5%	.
SMILES	NS1 inh	Cycloheximide cs	SARS PLP yeast	Shiga toxin inh
O=C(CCc1ccccc1)NCc1ccc(F)cc1	1.2%	-0.7	5.5%	-1.7
Cc1ccc(C)c(NC(=S)NCCN(C2CCCCC2)C2CCCC2)c1	.	4.3	-2.3%	28.5
S=C(NCc1ccco1)NCC1CCCO1 (stereo not drawn)	6.4%	-2.0	0.4%	-13.9
COc1ccc(CNc2ccc(Br)cc2)cc1	0.7%	36.4*	-2.5%	126.3*
c1ccc2c(CCNc3ncnc4nc[nH]c34)cccc2c1	-6.5%	31.3*	-1.1%	+
O=C(COc1ccc(Br)cc1)N1CCCCCC1	-52.4%	14.4*	1.4%	43.7
N#CCCCc1cc2ccccc2cn1	.	.	2.5%	.
Cc1nc(-c2cccnc2)sc1C(=O)N/N=C/c1ccccc1Cl	-1.6%	-1.6	0.6%	-22.5
COc1ccc2nc(Nc3nc(C)c(C(C)=O)s3)sc2c1	-18.5%	55.0*	1.2%	108.1*
CCCCNC(=O)NC12CC3CC(CC(C3)C1)C2	.	-1.1	-0.4%	12.0
COc1ccc(N/C=C/C(=O)c2ccc(Cl)cc2)cc1	7.6%	63.2*	17.4%	69.2*
COc1ccc(/C=C/C(=O)NC(=S)Nc2ccc(Br)cn2)cc1	6.4%	11.0*	-0.9%	34.3
O=C(OCC(=O)N1CCOCC1)c1ccc(O)cc1	1.9%	-1.0	-1.3%	25.2
O=C(NC1CCCCCC1)c1ccc(CS(=O)(=O)Cc2ccc(F)cc2)o1	-0.1%	21.8*	-2.1%	40.4*
COc1ccc(/C=N/Nc2nc(Nc3ccccc3)nc(N3CCCCC3)n2)cc1OC	27.3%	34.2*	-8.7%	146.7*
CC1CN=C(Nc2ccc(F)cc2)S1 (stereo not drawn)	.	-0.6	0.1%	-1.4
